Holding throughout (assay): DAPPL (digital affinity profiling via proximity ligation, sequencing); 10 mM Tris-HCl pH 7.5, 50 mM NaCl, 1 mM DTT, 4% glycerol, room temperature, 30 min; GST-TFs on glutathione beads, 16-mer random dsDNA library, 0.1% formaldehyde crosslink after washing; high values mean tight binding
Assay [1] addresses T1, FLI1 (Homo sapiens, UniProt Q01543 1-452).
T1 sequence: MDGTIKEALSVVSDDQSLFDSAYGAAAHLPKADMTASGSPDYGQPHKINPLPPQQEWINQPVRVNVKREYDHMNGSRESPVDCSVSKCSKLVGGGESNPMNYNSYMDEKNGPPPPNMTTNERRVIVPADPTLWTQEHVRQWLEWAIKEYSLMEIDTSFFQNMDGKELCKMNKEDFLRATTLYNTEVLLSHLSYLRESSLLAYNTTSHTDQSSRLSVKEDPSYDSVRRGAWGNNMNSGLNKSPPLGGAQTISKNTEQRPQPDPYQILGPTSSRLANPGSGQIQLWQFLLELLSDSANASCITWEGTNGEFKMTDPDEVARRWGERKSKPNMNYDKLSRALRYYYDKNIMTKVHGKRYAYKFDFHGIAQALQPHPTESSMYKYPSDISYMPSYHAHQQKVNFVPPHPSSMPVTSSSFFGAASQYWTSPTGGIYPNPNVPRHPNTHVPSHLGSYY
The conditions noted are these: protein: recombinant; tags: N-terminal GST; dsDNA, one strand shown. An outline of the steps:
(§1)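 A tag-only sample was pooled with DNA-barcoded human transcription factors that had been expressed in yeast as GST fusions and captured on glutathione beads. The pools were incubated for 30 min at room temperature with 200 nmole of a random double-stranded 16-mer DNA library in Tris/NaCl/DTT/glycerol buffer, then washed, crosslinked with 0.1% formaldehyde, proximity-ligated (BsaI/T4 ligase, 1 h, 37 °C), PCR-amplified and sequenced on an Illumina NextSeq500. Binding signal is each hexamer's read frequency for a factor divided by its frequency for the tag-only sample.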

Assay [2] has as its target T2, ELK1 (Homo sapiens, UniProt P19419 1-428).
T2 sequence: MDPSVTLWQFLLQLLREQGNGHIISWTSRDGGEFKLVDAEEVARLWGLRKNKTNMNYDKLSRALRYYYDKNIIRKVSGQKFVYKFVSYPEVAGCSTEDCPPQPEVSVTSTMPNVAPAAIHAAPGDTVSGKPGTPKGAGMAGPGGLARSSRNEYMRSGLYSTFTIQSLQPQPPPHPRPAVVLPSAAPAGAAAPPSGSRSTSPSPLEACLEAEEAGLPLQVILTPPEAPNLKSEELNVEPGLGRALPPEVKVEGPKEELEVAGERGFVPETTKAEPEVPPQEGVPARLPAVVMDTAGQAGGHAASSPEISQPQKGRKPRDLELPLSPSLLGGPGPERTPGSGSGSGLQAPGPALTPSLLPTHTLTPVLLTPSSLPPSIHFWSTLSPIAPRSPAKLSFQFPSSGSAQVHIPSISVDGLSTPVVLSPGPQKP
As to conditions: protein: recombinant; tags: N-terminal GST; dsDNA, one strand shown. An outline of the steps:
as §1

For assay [3], the target named is T3, GABPA (Homo sapiens, UniProt Q06546 1-454).
T3 sequence: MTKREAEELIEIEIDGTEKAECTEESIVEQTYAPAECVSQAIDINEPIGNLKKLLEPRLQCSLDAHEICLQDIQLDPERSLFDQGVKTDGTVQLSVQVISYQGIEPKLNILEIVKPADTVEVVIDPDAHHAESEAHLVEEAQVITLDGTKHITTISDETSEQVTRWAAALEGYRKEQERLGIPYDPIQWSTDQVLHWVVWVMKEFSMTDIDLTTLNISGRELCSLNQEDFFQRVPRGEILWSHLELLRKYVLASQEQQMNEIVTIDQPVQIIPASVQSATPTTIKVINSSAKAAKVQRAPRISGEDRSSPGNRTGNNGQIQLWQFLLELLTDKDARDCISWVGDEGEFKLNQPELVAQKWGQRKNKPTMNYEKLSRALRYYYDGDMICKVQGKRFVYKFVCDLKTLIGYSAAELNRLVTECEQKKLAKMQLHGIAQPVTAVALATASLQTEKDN
As to conditions: protein: recombinant; tags: N-terminal GST; dsDNA, one strand shown. An outline of the steps:
as §1

The target in assay [4] is T4, ERG (Homo sapiens, UniProt P11308 1-479).
T4 sequence: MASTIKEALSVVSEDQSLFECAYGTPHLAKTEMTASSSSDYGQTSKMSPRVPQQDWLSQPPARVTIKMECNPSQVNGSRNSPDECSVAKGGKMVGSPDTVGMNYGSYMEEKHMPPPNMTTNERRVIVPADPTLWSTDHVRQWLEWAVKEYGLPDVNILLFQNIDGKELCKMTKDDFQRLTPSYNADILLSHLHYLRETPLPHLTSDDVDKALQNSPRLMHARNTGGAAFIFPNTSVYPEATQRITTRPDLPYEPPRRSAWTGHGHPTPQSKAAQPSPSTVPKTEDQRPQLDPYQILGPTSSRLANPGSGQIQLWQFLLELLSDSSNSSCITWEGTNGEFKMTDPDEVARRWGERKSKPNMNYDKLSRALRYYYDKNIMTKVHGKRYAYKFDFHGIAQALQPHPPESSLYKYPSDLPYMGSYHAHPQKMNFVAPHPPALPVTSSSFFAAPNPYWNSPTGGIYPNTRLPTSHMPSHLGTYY
The conditions noted are these: protein: recombinant; tags: N-terminal GST; dsDNA, one strand shown. An outline of the steps:
as §1

Assay [5] deals with ELF1 (Homo sapiens, UniProt P32519 1-619). The conditions noted are these: protein: recombinant; tags: N-terminal GST; dsDNA, one strand shown. An outline of the steps: as §1
Sequence of ELF1 (P32519 whole entry): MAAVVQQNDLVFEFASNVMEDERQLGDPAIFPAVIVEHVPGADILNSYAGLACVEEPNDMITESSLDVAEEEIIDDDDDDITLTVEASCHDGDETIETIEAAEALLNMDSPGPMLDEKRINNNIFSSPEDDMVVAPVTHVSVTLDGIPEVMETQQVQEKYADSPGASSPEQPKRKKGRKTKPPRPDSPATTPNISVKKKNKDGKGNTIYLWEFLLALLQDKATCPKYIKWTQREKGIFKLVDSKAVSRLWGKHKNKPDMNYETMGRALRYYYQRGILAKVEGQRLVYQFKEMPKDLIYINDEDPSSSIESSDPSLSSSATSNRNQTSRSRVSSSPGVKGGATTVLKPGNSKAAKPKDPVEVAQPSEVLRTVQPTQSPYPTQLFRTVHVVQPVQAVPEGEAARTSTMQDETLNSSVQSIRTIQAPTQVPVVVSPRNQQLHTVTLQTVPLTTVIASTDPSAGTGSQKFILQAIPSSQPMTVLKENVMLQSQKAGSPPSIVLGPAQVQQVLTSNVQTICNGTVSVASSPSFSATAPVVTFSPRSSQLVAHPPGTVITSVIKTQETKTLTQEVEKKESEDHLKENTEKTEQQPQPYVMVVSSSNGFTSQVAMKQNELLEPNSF
Assay [6] has as its target T5, EHF (Homo sapiens, UniProt Q9NZC4 1-300).
T5 sequence: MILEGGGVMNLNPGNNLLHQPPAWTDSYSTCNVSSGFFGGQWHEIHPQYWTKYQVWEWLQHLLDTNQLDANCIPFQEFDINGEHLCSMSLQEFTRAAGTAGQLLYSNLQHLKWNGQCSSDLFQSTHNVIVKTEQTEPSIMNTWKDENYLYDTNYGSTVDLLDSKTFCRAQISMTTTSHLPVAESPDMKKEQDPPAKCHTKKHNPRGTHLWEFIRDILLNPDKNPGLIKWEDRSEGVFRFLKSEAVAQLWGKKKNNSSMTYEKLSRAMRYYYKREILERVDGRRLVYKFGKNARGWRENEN
The conditions noted are these: protein: recombinant; tags: N-terminal GST; dsDNA, one strand shown. An outline of the steps:
as §1

Assay [7] concerns the target SPI1 (Homo sapiens, UniProt P17947 1-270). The conditions noted are these: protein: recombinant; tags: N-terminal GST; dsDNA, one strand shown. An outline of the steps:
as §1

The target in assay [8] is SPIB (Homo sapiens, UniProt Q01892 1-262). The conditions noted are these: protein: recombinant; tags: N-terminal GST; dsDNA, one strand shown. An outline of the steps: as §1
Sequence of SPIB (Q01892 whole entry): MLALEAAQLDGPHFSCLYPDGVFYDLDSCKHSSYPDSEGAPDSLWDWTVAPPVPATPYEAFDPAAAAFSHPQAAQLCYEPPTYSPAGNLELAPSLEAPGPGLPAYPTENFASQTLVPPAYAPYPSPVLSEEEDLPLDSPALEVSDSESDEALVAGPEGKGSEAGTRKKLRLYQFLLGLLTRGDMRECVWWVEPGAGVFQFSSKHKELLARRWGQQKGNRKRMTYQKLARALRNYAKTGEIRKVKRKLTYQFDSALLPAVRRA
The target of assay [9] is T6, ELK3 (Homo sapiens, UniProt P41970 1-407).
T6 sequence: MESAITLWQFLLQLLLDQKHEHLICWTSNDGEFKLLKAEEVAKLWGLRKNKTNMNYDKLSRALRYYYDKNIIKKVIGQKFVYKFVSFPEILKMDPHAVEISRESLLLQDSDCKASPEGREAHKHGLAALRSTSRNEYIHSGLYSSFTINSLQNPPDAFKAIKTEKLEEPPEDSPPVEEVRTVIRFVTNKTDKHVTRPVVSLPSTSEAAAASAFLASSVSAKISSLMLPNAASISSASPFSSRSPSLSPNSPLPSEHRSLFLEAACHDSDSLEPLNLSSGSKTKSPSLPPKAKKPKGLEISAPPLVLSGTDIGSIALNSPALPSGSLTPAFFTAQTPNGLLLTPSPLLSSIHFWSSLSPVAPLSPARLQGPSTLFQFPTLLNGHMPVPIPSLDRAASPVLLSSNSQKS
As to conditions: protein: recombinant; tags: N-terminal GST; dsDNA, one strand shown. An outline of the steps: as §1

Assay [10] addresses T7, FEV (Homo sapiens, UniProt Q99581 1-238).
T7 sequence: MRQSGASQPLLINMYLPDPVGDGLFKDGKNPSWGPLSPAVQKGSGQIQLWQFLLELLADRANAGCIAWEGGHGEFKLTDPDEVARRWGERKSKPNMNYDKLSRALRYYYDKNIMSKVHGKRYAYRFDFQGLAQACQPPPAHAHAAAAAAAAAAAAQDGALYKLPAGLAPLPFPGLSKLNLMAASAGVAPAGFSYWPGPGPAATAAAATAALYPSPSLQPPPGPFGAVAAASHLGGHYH
The conditions noted are these: protein: recombinant; tags: N-terminal GST; dsDNA, one strand shown. An outline of the steps:
as §1

Assay [11] deals with ETV5 (Homo sapiens, UniProt P41161 1-510). As to conditions: protein: recombinant; tags: N-terminal GST; dsDNA, one strand shown. An outline of the steps:
as §1

In assay [12] the target is HSF1 (Homo sapiens, UniProt Q00613 1-529). As to conditions: protein: recombinant; tags: N-terminal GST; chain copies: 3; dsDNA, one strand shown. An outline of the steps: as §1
Sequence of HSF1 (Q00613 whole entry): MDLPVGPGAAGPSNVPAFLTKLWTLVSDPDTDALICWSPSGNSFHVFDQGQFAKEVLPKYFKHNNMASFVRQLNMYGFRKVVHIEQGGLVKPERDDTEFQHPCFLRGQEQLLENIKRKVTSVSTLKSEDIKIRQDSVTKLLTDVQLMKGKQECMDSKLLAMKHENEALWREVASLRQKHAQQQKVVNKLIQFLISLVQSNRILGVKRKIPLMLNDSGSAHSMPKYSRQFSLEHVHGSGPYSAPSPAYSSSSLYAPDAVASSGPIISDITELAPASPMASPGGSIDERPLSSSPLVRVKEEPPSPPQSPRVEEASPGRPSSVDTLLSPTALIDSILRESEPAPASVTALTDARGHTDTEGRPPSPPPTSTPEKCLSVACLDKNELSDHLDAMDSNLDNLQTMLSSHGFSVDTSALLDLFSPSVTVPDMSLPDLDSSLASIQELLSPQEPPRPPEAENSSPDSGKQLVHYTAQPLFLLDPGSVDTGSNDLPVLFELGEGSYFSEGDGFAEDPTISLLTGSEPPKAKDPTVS
The target in assay [13] is T8, SPIC (Homo sapiens, UniProt Q8N5J4 1-248).
T8 sequence: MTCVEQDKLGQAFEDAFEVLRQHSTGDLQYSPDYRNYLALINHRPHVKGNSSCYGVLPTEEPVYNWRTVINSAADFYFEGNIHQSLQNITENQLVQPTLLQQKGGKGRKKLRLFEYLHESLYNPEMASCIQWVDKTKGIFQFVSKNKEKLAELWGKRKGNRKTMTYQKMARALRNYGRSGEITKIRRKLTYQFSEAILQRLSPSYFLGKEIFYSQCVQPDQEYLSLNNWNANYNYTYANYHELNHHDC
The conditions noted are these: protein: recombinant; tags: N-terminal GST; dsDNA, one strand shown. An outline of the steps:
as §1

Assay [14] deals with ELF4 (Homo sapiens, UniProt Q99607 1-663). The conditions noted are these: protein: recombinant; tags: N-terminal GST; dsDNA, one strand shown. An outline of the steps:
as §1

For assay [15], the target named is T9, ELK4 (Homo sapiens, UniProt P28324-2 1-405).
T9 sequence: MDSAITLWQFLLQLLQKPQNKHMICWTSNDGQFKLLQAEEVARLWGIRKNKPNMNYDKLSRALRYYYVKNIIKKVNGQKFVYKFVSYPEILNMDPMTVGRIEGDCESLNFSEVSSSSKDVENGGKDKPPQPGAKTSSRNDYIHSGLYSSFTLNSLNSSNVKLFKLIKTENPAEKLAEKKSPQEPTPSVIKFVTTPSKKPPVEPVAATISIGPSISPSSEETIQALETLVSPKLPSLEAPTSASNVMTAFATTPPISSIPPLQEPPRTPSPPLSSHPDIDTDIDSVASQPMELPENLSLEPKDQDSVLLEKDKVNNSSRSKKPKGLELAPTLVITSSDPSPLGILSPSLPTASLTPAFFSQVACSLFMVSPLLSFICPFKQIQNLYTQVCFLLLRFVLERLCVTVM
As to conditions: protein: recombinant; tags: N-terminal GST; dsDNA, one strand shown. An outline of the steps: as §1

The target of assay [16] is T10, ETV2 (Homo sapiens, UniProt O00321 1-342).
T10 sequence: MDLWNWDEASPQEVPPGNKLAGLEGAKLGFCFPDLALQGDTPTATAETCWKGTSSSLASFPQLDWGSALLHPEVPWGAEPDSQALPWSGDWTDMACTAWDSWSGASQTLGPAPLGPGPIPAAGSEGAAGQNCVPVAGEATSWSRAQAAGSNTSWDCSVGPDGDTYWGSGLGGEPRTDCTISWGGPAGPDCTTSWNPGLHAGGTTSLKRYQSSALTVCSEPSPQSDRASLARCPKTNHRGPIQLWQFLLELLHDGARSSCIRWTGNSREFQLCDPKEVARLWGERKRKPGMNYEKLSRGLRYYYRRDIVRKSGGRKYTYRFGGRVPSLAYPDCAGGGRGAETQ
As to conditions: protein: recombinant; tags: N-terminal GST; dsDNA, one strand shown. An outline of the steps: as §1

Assay [17] deals with T11, ELF3 (Homo sapiens, UniProt P78545 1-371).
T11 sequence: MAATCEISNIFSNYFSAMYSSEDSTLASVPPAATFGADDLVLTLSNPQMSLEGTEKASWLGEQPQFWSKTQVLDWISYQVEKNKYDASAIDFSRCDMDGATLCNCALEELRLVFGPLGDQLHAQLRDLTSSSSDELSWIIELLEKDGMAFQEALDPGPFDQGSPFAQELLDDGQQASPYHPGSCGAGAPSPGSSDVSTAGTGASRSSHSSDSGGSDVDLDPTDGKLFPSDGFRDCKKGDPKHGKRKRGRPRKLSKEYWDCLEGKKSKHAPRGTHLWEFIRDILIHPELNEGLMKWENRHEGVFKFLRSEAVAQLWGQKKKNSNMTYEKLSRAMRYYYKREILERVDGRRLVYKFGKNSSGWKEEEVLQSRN
As to conditions: protein: recombinant; tags: N-terminal GST; dsDNA, one strand shown. An outline of the steps: as §1

For assay [18], the target named is CRX (Homo sapiens, UniProt O43186 1-299). As to conditions: protein: recombinant; tags: N-terminal GST; dsDNA, one strand shown. An outline of the steps:
as §1

The target in assay [19] is ETV1 (Homo sapiens, UniProt P50549 1-477). As to conditions: protein: recombinant; tags: N-terminal GST; dsDNA, one strand shown. An outline of the steps: as §1
Sequence of ETV1 (P50549 whole entry): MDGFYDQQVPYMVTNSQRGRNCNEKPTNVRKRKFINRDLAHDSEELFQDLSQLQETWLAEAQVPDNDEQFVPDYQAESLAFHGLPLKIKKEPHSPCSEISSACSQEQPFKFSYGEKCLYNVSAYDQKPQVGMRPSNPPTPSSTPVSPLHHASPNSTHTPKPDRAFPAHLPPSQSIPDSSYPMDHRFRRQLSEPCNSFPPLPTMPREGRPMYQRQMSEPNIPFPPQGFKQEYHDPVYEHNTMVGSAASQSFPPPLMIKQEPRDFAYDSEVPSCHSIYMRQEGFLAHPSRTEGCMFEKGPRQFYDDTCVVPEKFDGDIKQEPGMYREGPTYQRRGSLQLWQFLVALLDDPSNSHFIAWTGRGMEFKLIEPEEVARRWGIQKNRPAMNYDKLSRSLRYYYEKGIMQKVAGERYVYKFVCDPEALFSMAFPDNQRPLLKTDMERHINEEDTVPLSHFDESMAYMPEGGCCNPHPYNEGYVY

Sequence of CRX (O43186 whole entry): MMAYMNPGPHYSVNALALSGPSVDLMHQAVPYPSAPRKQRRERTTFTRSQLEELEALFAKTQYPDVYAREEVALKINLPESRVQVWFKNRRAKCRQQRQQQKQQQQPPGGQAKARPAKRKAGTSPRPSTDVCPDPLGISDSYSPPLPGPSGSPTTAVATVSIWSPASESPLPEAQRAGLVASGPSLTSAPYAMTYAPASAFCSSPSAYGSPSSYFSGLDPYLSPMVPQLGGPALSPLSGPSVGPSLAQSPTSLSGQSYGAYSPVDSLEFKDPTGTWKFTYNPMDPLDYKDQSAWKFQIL
Sequence of ETV5 (P41161 whole entry): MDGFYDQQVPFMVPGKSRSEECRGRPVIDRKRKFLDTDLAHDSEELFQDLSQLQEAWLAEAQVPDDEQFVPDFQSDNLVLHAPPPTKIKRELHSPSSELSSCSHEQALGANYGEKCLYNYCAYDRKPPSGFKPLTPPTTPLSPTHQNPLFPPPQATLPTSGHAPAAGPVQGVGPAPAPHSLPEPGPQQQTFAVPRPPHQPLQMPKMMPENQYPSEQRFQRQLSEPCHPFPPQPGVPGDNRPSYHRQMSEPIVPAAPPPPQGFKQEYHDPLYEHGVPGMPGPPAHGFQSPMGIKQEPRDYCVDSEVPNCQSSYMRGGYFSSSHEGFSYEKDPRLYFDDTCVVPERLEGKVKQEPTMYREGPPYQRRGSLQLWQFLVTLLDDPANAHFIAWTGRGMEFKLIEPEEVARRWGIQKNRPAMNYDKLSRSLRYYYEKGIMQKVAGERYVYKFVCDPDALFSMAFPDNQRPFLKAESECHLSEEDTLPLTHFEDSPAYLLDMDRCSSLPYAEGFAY
Sequence of ELF4 (Q99607 whole entry): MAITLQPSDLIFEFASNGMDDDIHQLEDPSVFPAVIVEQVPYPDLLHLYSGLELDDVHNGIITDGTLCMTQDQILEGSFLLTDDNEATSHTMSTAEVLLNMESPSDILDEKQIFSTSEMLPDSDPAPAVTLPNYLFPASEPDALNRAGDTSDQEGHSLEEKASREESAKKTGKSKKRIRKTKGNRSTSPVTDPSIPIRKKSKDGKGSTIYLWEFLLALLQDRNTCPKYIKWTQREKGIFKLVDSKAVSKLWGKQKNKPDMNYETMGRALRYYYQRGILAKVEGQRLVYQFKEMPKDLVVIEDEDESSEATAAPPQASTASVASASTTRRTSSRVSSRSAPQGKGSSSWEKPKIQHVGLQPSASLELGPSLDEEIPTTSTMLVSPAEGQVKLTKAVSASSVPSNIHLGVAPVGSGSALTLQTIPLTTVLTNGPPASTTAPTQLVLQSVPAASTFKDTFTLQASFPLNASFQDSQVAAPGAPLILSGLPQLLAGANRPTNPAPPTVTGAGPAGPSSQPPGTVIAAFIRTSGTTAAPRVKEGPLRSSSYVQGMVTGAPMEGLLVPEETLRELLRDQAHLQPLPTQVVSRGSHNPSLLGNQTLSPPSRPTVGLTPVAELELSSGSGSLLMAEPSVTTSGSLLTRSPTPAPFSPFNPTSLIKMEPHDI

With TTTTGA, the binding signal in assay [1] is 1.13 fold enrichment (6-mer frequency, TF over GST control); in [2], 1.18 fold enrichment (6-mer frequency, TF over GST control); in assay [3] it was 1.13 fold enrichment (6-mer frequency, TF over GST control); in assay [4] it was 1.11 fold enrichment (6-mer frequency, TF over GST control); in assay [5], 1.17 fold enrichment (6-mer frequency, TF over GST control); in [6], 1.17 fold enrichment (6-mer frequency, TF over GST control). Moreover, the binding signal in assay [7] was 1.13 fold enrichment (6-mer frequency, TF over GST control); in assay [8], 1.04 fold enrichment (6-mer frequency, TF over GST control); in [9] it was 1.06 fold enrichment (6-mer frequency, TF over GST control); in [10] it was 1 fold enrichment (6-mer frequency, TF over GST control); in assay [11], 1.19 fold enrichment (6-mer frequency, TF over GST control); in [12] it was 1.12 fold enrichment (6-mer frequency, TF over GST control). In addition, the binding signal was 1.21 fold enrichment (6-mer frequency, TF over GST control) in [13]; 1.19 fold enrichment (6-mer frequency, TF over GST control) in assay [14]; 1.22 fold enrichment (6-mer frequency, TF over GST control) in [15]; 1.2 fold enrichment (6-mer frequency, TF over GST control) in assay [16]; 1.25 fold enrichment (6-mer frequency, TF over GST control) in assay [17]; 1.17 fold enrichment (6-mer frequency, TF over GST control) in assay [18]. For the same sequence, the binding signal in [19] was 1.13 fold enrichment (6-mer frequency, TF over GST control).

The values are drawn from PMC7862700, “An all-to-all approach to the identification of sequence-specific readers for epigenetic DNA modifications on cytosine”.
